NS1 function inh – inhibitors of influenza NS1 protein function | 0.4% of 270,000 active | AID 2326 | Potency, µM (top dose mostly 46.1 µM); calls by dose curve; note: actives are rising curves; nearly all actives have a fitted effect of over 50% in size
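OD600 was taken as the measure of yeast growth restored by compound in an NS1-expressing S. cerevisiae strain. Cells had been washed out of glucose medium and diluted 1:100 into galactose -URA medium, pH 6.0.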
Pf growth 96h – inhibits malaria parasite growth, 96 h. Potency, µM (doses to about 28.7 µM), hits mostly inhibitors. P. falciparum luciferase reporter growth, 96 h. AID 504834. 6.9% of 320,000 active
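Compounds incubated with erythrocytes infected by luciferase-expressing P. falciparum (2% hematocrit, 0.05% parasitemia final) for 96 hours, 37 C in 5% CO2. Growth inhibition scored as decreased luciferase luminescence.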
Pf growth 48h – P. falciparum growth inhibition at 48 hours (one generation); P. falciparum luciferase growth in erythrocytes, 48 h; Potency, µM (highest dose often 28.7 µM), hits mostly inhibitors; 5.9% of 310,000 active; AID 504832
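Growth was read as firefly luciferase luminescence after a 48 h, 37 C, 5% CO2 exposure of compounds to reporter-bearing P. falciparum cultures (0.1% parasitemia, 2% hematocrit final) in Albumax-supplemented RPMI 1640.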
SARS PLP yeast – inhibitors of SARS-CoV papain-like protease in yeast; S. cerevisiae expressing SARS-CoV PLpro, growth rescue; Potency, µM (titrated, usually from 32.9 µM), hits mostly activators; 0.19% of 330,000 active; calls by dose curve; note: nearly all actives have a fitted effect of over 55% in size
A number is an active result; i = inactive; ? = inconclusive; nt = not tested or not shown; [ ] = dose if it differs, or a comment. Sampled rows, rich in hits. Any-hit rate of the full collection: about 10%. Unless noted, calls come from the whole dose curve; as a rule, active = well fitted inhibition curve with a large enough effect; inconclusive = small, poorly fitted or top-dose-only effect, or another doubt; inactive = no such curve, though single readings can be large or run the other way.

SMILES | NS1 function inh | Pf growth 96h | Pf growth 48h | SARS PLP yeast
O=C(Cn1cc(C(F)(F)F)ccc1=O)N1CCc2ccccc21 | nt | nt | nt | i
CC(Sc1nc(N)cc(=O)[nH]1)C(=O)NNC(=O)c1cccc(Cl)c1 (stereo unspecified) | nt | i | i | i
Cc1ccccc1OC1C(=O)N(Cc2ccc3c(c2)OCO3)C1c1sccc1C (stereo unspecified) | i | 13µM | ? | i
O=C(C1=C[C@H](C2CC2)C[C@H](OCc2ccc(CO)cc2)O1)N1CCN(Cc2ccc3c(c2)OCO3)CC1 | i | ? | ? | i
CCCC1=[N+](CC)CCn2c(C)ccc21 | i | i | 4.7µM | i
CCC(C)NC(=O)CSc1ccc(S(=O)(=O)N2CCN(Cc3ccccc3)CC2)cn1 (stereo unspecified) | nt | 9.3µM | ? | i
NS(=O)(=O)c1ccc(CNC(=O)c2ccncc2)cc1 | i | i | i | i
CN(/N=C/c1ccc(N(C)C)cc1)C1=NS(=O)(=O)c2ccccc21 | i | i | i | i
COc1ccccc1NC(=O)NC1(C)CCS(=O)(=O)C1 (stereo unspecified) | i | ? | i | i
CC12CCC(C(=O)NCc3ccc4c(c3)OCO4)(C(=O)C1=O)C2(C)C (stereo unspecified) | i | nt | i | i
CCN(CC)C(=O)Cn1c(=O)n(CC(=O)N2CCCCC2)c(=O)c2sccc21 | i | ? | i | i
COc1ccc(CNC(=O)c2ccc3c(=O)n(CCCN4CCCC4=O)c(=S)[nH]c3c2)cc1 | nt | 4.1µM | ? | i
CCCN(CC(=O)Nc1ccccc1C)C(=O)C1CC(=O)N(c2cccc(C)c2C)C1 (stereo unspecified) | nt | i | i | i
CC(O)/C=C/C1OC(=O)CC1Nc1ccc(C=O)cc1 (stereo unspecified) | i | 7.4µM | i | i
Cc1c(OCC(=O)NCc2cccnc2)ccc2c3c(c(=O)oc12)CCC3 | i | i | i | i
COc1cc(C(=O)N2CCCN(c3nc4cc(C)ccc4cc3C#N)CC2)cc(OC)c1OC | i | nt | 8.3µM | i
CC1CC(=O)C2=C(C1)Nc1ccccc1SC2c1ccc(F)cc1 (stereo unspecified) | i | 4.15µM | 11.7µM | i
CCCCc1ccc(NC(=O)N2CCN(c3cc(C)nc4ccccc34)CC2)c(C)c1 | i | ? | ? | i
Cc1cc(/C=N/n2cnnc2)c(C)n1-c1ccc(OCc2ccc(Cl)cc2)cc1 | i | 12µM | nt | i
COc1ccccc1NC(=O)Nc1cc(NC(=O)Nc2ccccc2OC)c(C)nc1C | i | 6.6µM | ? | i
COc1ccc(-c2cc(=O)n(CCC#N)[nH]2)cc1 | i | 7.4µM | i | i
O=C(O)[C@@H](Br)[C@H](Br)C(=O)O | i | nt | nt | nt
NCCCC[C@H]1CNC(=O)C(=O)N1CCC12CC3CC(CC(C3)C1)C2 | i | 7.4µM | 12µM | i
CCOC(=O)c1c(-c2ccccc2)csc1NC(=O)CSc1nnnn1C | i | nt | 4.7µM | i
CC(C)(C)C(=O)/C(=C/c1ccc(Cl)cc1)n1cncn1 | i | i | 15µM | i
SMILES | NS1 function inh | Pf growth 96h | Pf growth 48h | SARS PLP yeast
Cc1ccccc1-n1c(=O)/c(=C\c2ccco2)s/c1=C(/C#N)C(=O)Nc1ccccc1 | i | i | 1.5µM | ?
CN(C)c1ccc(C(=O)N(Cc2ccccc2)Cc2ccccc2)cc1 | i | 14.7µM | i | i
CC(C)N(C)Cc1nnnn1CC(=O)NCCc1cccc(C(F)(F)F)c1 | i | ? | i | i
Cc1oc(-c2ccccc2Cl)nc1CN(Cc1ccccn1)C[C@@H]1CCC(=O)N1 | i | ? | i | i
Cc1ccc(Cl)cc1N1CCN(Cc2nc3ccsc3c(=O)[nH]2)CC1 | i | ? | nt | i
COc1ccc(S(=O)(=O)N2CCCCCC2)cc1N(C)S(=O)(=O)c1ccc(Cl)cc1 | i | ? | ? | i
Cc1cc(C)n2nc(C(=O)N3CCN(c4ccc([N+](=O)[O-])cc4)CC3)nc2n1 | nt | 5.9µM | ? | i
COc1ccc(CN2C3CCCC2CC(NC(=O)Nc2ccccc2)C3)cc1 (stereo unspecified) | i | ? | 10.4µM | i
CC1CC(C)CN(C(=O)c2ccc3ccccc3c2)C1 (stereo unspecified) | nt | ? | 0.83µM | i
COC(=O)[C@]1(C)N[C@H](c2ccc(-c3cccc(Cl)c3)c(OC)c2)[C@@H]2C(=O)N(C)C(=O)[C@@H]21 | nt | nt | nt | i
C/C(=N/Nc1nc(C)cc(-c2ccccc2)n1)c1ccco1 | i | nt | i | i
CC(O)CN1CCN(C(=O)CN2C(=O)NC(c3ccccc3)(c3ccccc3)C2=O)CC1 (stereo unspecified) | i | i | i | i
CCOC(=O)c1cc(NC(=O)COC)ccc1O | i | i | i | i
NS(=O)(=O)c1ccc(CCNC(=O)CCCC2=NS(=O)(=O)c3ccccc3N2)cc1 | i | 5.2µM | i | i
c1ccc(C[N+]23CN4CN(CN(C4)C2)C3)cc1 | i | nt | nt | nt
Cc1cccc(C)c1N(CC(O)Cn1c2ccccc2c2ccccc21)S(C)(=O)=O (stereo unspecified) | i | nt | ? | i
COCCn1c(=N)c(C(=O)NCCc2ccc(OC)cc2)cc2c(=O)n3cccc(C)c3nc21 | i | 2.9µM | 2.1µM | i
Cc1ccc2cc(C#N)c(N3CCCN(C(=O)C4CCCO4)CC3)nc2c1 (stereo unspecified) | i | ? | 2.9µM | i
Cc1ccccc1OCC(O)CNC1CCC(NCC(O)COc2ccccc2C)CC1 (stereo unspecified) | i | 3.7µM | 0.93µM | i
COc1ccc(N2CCN(C(=O)CCCn3nnnc3CN3CCOCC3)C(C)C2)cc1 (stereo unspecified) | i | 12µM | i | i
COc1ccc(C(=O)NC(CCSC)C(=O)N2CCCCCC2)cc1 (stereo unspecified) | i | i | i | i
COCCC(=O)Nc1ccc2c(c1)CN(C(=O)c1ccc(CSC)o1)CC2 | i | 13.1µM | ? | i
COc1ccc(NC(=O)C2CCCN2C(=O)Nc2ccc(OC)cc2)cc1 (stereo unspecified) | i | i | i | i
CCc1ccc2c(c1)C1(C(=O)N2)N2CCCC2C(C(=O)c2ccc3ccccc3c2)C12C(=O)Nc1ccccc12 (stereo unspecified) | i | 2.33µM | ? | i
CCOc1ccc(N(Cc2ccc(OC)c(OC)c2)C(=O)c2ccco2)cc1 | i | i | 12µM | i
Cc1cc(=O)c(C(=O)O)nn1-c1ccccc1Cl | i | i | i | i
C[C@H](NC(=O)c1ccco1)C(=O)NCCc1ccc(S(N)(=O)=O)cc1 | i | i | i | i
S=c1[nH]nc(C(c2ccccc2)C2CCCCC2)o1 (stereo unspecified) | i | i | i | i

Bioassay records from PubChem BioAssay.
